“And” between values parts separate entries of the source, which are not always exact repeats. Equal entries are not always repeated. Results filed as inconclusive are left out. Values without a mark were called inactive. The call rests on the fitted dose curve; in most records, active means well fitted curve in the direction sought with a large enough effect; inconclusive means small, poorly fitted or top-dose-only effect, or another doubt; inactive means no such curve, though single readings can be large or run the other way.
On the % scale 0 is the no-effect control and ±100 the full control effect.

This assay is described as follows: qHTS Assay for Identifying Gametocytocidal Compounds (AID 743244).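 Further: actives lower the fluorescent signal which means gametocytes are killed.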 Conditions: P. falciparum 3D7 stage III-V gametocytes, alamarBlue, 72 h; max response: active compounds read low. The essentials:
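Compounds are pinned into medium, gametocytes (stage III–V, 3D7, 20,000 cells/well) added, and plates held 72 h at 37 °C in 5% CO2. AlamarBlue follows for 24 h before fluorescence reading.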
A general note: In qHTS, concentration-response curves come from the screen itself.
As to `c1ccc(-c2nn3c(c2-c2ccnc4cc(OCCN5CCOCC5)ccc24)CCC3)nc1`, the max response was -4.63%.

On to `CNC(=O)c1ccccc1Sc1ccc2c(/C=C/c3ccccn3)n[nH]c2c1`, for which the max response was 40.9%.

In the case of `COc1ccc(-c2oc3cc(OC)ccc3c2C(=O)c2ccc(C#N)cc2)cc1`, the max response is 8.18%.

Regarding `Cc1c(CCOc2ccc(C(=O)O)cc2)c2cc(Cl)ccc2n1C(c1ccccc1)c1ccccc1`, the max response is 6.58%.

As to `CC(C)(C)NCC(O)c1ccc(O)c(CO)c1` (stereo not drawn), the max response was 0.0655% and 23.1%.

In the case of `O=C(C1CC1)N1CC[C@@H](Cn2c(-c3ccc(-c4ccc5occc5c4)cc3)nc3cnccc32)C1`, the max response is -18.8%.

In the case of `C[C@@H]1CN(Cc2ccc(F)cc2)[C@@H](C)CN1C(=O)c1cc2c(C(=O)C(=O)N(C)C)cn(C)c2cc1Cl`, the max response is 12.3%.

With `COc1cc(F)c(F)c(Nc2ccc(I)cc2F)c1NS(=O)(=O)C1(C[C@H](O)CO)CC1`, the max response was 19.8%.

Consider `CNC(=O)c1ccc(C)c(-n2c(C)cc(OCc3ccc(F)cc3F)c(Br)c2=O)c1`, for which the max response is 32.9%.

Turning to `Nc1nc2[nH]cc(CCc3ccc(C(=O)N[C@@H](CCC(=O)O)C(=O)O)cc3)c2c(=O)[nH]1`, the max response is 97.2% and -5.73%.

As to `O=C(O)[C@@H](c1ccc(OCc2ccc3ccccc3n2)cc1)C1CCCC1`, the max response is 46.8%.

For `CCOc1cc(C=C2C(=O)N(c3ccccc3)N=C2C)cc(Cl)c1OCC(=O)OC`, the max response is 28.7%.

Regarding `O=c1ncn2nc(Sc3ccc(F)cc3F)ccc2c1-c1c(Cl)cccc1Cl`, the max response was 5.63%.

These data come from PubChem BioAssay (NCATS).
